Values joined by “and” are separate entries in the source; they are usually repeats but may differ in a detail not shown here. Identical values can stand only once. In all, about 5,500 compounds went through this assay and about 2,000 (36%) were called active. Another 18% or so got no clear call; they are omitted. No stated cut-off is given here; in the data, active means normalized growth mostly below about 0.91 (no sharp cut-off); inconclusive means no clear call, values can overlap the other calls; inactive means mostly above about 0.92. Some of the results follow.
Assay: chemical genetic growth profiling, strain panel (AID 1159580);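 further: tested at 20 µM; growth read once vehicle control cultures reached saturation at 30 °C; 1 = growth at the plate median or of vehicle wells; lower values mean less growth of the strain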
Settings: S. cerevisiae deletion strains, growth OD

Measured: normalized growth

O=c1cccc2n1C[C@H]1CNCC2C1
inactive: locus YAL021C, strain ccr4, active compounds read low 1 | locus YAL026C, strain drs2, active compounds read low 1.01 | locus YAL030W, strain snc1, active compounds read low 1.01 | locus YBL061C, strain skt5, active compounds read low 1.01 | locus YBR009C, strain hhf1, active compounds read low 0.982 | locus YBR021W, strain FUR4, active compounds read low 1.03 | locus YBR023C, strain chs3, active compounds read low 0.999 | locus YBR171W, strain sec66, active compounds read low 0.997 | locus YBR229C, strain ROT2, active compounds read low 1 | locus YBR231C, strain swc5, active compounds read low 1.02 | locus YBR279W, strain paf1, active compounds read low 1 | locus YCL011C, strain gbp2, active compounds read low 0.99 | locus YCL016C, strain dcc1, active compounds read low 0.973 | locus YCL029C, strain bik1, active compounds read low 0.985 | locus YCL061C, strain MRC1, active compounds read low 0.987 | locus YCL069W, strain vba3, active compounds read low 1 | locus YCR088W, strain abp1, active compounds read low 1 | locus YDL005C, strain med2, active compounds read low 1.01 | locus YDL035C, strain GPR1, active compounds read low 0.988 | locus YDL040C, strain nat1, active compounds read low 1.01 | locus YDL074C, strain BRE1, active compounds read low 0.984 | locus YDL101C, strain DUN1, active compounds read low 1.01 | locus YDL134C, strain PPH21, active compounds read low 1.03 | locus YDL185W, strain tfp1, active compounds read low 0.955 | locus YDL192W, strain arf1, active compounds read low 0.987 | locus YDR001C, strain nth1, active compounds read low 1.01 | locus YDR069C, strain doa4, active compounds read low 1.01 | locus YDR101C, strain arx1, active compounds read low 0.966 | locus YDR137W, strain rgp1, active compounds read low 1.02 | locus YDR150W, strain NUM1, active compounds read low 1 | locus YDR159W, strain sac3, active compounds read low 1 | locus YDR162C, strain NBP2, active compounds read low 1.01 | locus YDR195W, strain ref2 0.999 | locus YDR297W, strain sur2, active compounds read low 0.999 | locus YDR318W, strain mcm21, active compounds read low 0.996 | locus YDR334W, strain swr1, active compounds read low 0.999 | locus YDR335W, strain msn5, active compounds read low 1.01 | locus YDR388W, active compounds read low 0.992 | locus YDR392W, strain spt3, active compounds read low 0.899 | locus YDR502C, strain sam2, active compounds read low 1 | locus YEL003W, strain gim4, active compounds read low 1 | locus YEL037C, strain rad23, active compounds read low 1.01 | locus YEL061C, strain CIN8 (second series), active compounds read low 1.01 | locus YEL061C, strain CIN8, active compounds read low 1.01 | locus YER015W, strain faa2, active compounds read low 1.01 | locus YER016W, strain bim1, active compounds read low 1.01 | locus YER110C, active compounds read low 0.974 | locus YER111C, strain swi4, active compounds read low 0.985 | locus YER155C, strain BEM2 (second series), active compounds read low 0.974 | locus YER155C, strain BEM2, active compounds read low 1 | locus YER167W, strain BCK2, active compounds read low 1 | locus YFR010W, strain ubp6, active compounds read low 1.02 | locus YGL078C, strain dbp3, active compounds read low 0.982 | locus YGL086W, strain mad1, active compounds read low 0.965 | locus YGL167C, strain pmr1, active compounds read low 0.994 | locus YGL173C, strain kem1, active compounds read low 0.998 | locus YGL227W, strain vid30, active compounds read low 1.01 | locus YGL240W, strain doc1, active compounds read low 1.05 | locus YGL248W, strain PDE1, active compounds read low 1.03 | locus YGL253W, strain hxk2, active compounds read low 1.01 | locus YGR078C, strain PAC10, active compounds read low 1.03 | locus YGR135W, strain pre9, active compounds read low 1.02 | locus YGR252W, strain gcn5, active compounds read low 1.1 | locus YHR013C, strain ard1, active compounds read low 0.98 | locus YHR027C, strain rpn1, active compounds read low 1.01 | locus YHR030C, strain SLT2, active compounds read low 0.997 and 1.01 | locus YHR079C, strain IRE1 (second series), active compounds read low 0.966 | locus YHR079C, strain IRE1, active compounds read low 1.04 | locus YHR094C, strain hxt1, active compounds read low 0.995 | locus YHR129C, strain ARP1, active compounds read low 1 | locus YHR142W, strain chs7, active compounds read low 0.991 | locus YHR200W, strain rpn10, active compounds read low 0.979 | locus YIL066C, strain RNR3, active compounds read low 1.02 | locus YIL073C, strain SPO22, active compounds read low 0.947 | locus YIL125W, strain kgd1, active compounds read low 0.987 | locus YIR030C, strain dcg1, active compounds read low 0.992 | locus YJL092W, strain hpr5, active compounds read low 1 | locus YJL095W, strain BCK1 (second series), active compounds read low 1 | locus YJL095W, strain BCK1, active compounds read low 1.07 and 1.01 | locus YJL115W, strain asf1, active compounds read low 0.998 | locus YJL129C, strain trk1, active compounds read low 1 | locus YJL134W, strain LCB3, active compounds read low 0.999 | locus YJL154C, strain vps35, active compounds read low 0.997 | locus YJL164C, strain tpk1, active compounds read low 1 | locus YJL166W, strain qcr8, active compounds read low 0.98 | locus YJL168C, strain set2, active compounds read low 0.984 | locus YJL187C, strain SWE1 (second series), active compounds read low 1.01 | locus YJL187C, strain SWE1, active compounds read low 1.01

Source: PubChem BioAssay AID1159580 (chemical genetic matrix, 2015)
